# PubChem BioAssay (NCATS)
# Inconclusive results are not listed. Values without a mark were called inactive. The source made the active and inactive calls. Calls come from the whole dose curve; as a rule, active = well fitted inhibition curve with a large enough effect; inconclusive = small, poorly fitted or top-dose-only effect; inactive = flat fitted curve, though single readings scatter.
# Molecular target: Glutathione peroxidase 1 (Homo sapiens) (UniProt P07203)
# Experiment: Primary qHTS Assay for Inhibitors of Recombinant Selenoprotein Glutathione Peroxidase 1 (GPX1) (AID 1845191)
# Conditions: recombinant GPX1, GR-coupled NADPH fluorescence, 15 min; series mostly up to 48.8 µM; activity, negative = inhibition: at the top concentration
# How it was run: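 GR-coupled assay: compounds preincubated 30 min at room temperature with GPX1, then reaction started with CHP; final 10 nM GPX1, 1 mM GSH, 0.5 mM CHP, 0.5 mM NADPH, 100 nM GR, 0.01% BSA, pH 7.5 Tris buffer. NADPH fluorescence (340/450 nm) read at 0 and 15 min.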
# % is set by controls: 0 for no effect and ±100 for the full control effect.
# Note: nearly all actives have a fitted effect of over 65% in size.
# Sequence of Glutathione peroxidase 1 (Homo sapiens) (P07203 whole entry, looked up): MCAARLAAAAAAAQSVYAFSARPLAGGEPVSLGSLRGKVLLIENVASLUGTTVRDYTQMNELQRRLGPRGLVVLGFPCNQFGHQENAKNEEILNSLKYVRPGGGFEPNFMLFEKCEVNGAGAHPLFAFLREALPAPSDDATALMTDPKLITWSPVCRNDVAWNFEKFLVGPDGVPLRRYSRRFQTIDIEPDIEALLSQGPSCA
Structure (SMILES),outcome,"activity, negative = inhibition",Potency
CCCNCCc1ccc(NS(=O)(=O)c2ccc(OC(F)(F)F)cc2)cc1,inactive,–,–
CCOC(=O)CCNc1cc(N2CCc3ccccc3CC2)nc(-c2cccnc2)n1,–,-19.7%,–
NC(=O)CCCSc1nc(N)nc(-c2c(Cl)cc3c4c(cccc24)COC3)n1,–,-18.5%,–
C1=Cc2ccccc2C(=C2CCN(CCCCc3nn[nH]n3)CC2)c2ccccc21,–,-14.5%,–
C/C=C(/C)C(=O)O[C@H]1[C@H](OC(=O)/C(C)=C\C)[C@@]23C(CC1(C)C)[C@]1(CCC4[C@@]5(C)CC[C@H](O[C@@H]6O[C@H](C(=O)O)[C@@H](O)[C@H](O[C@@H]7O[C@H](CO)[C@H](O)[C@H](O)[C@H]7O[C@@H]7O[C@@H](C)[C@H](O)[C@@H](O)[C@H]7O[C@@H]7OC[C@@H](O)[C@H](O)[C@H]7O)[C@H]6O[C@@H]6O[C@H](CO)[C@H](O)[C@H](O)[C@H]6O)C(C)(C)C5CC[C@@]4(C)[C@]1(C)C[C@H]2O)O[C@H]3O (some centres undefined),–,-2.94% [at 9.52 µM],–
O=C(NCc1ccccc1-c1ccccc1C(=O)NCCc1ccccn1)OCc1ccccc1,–,-7.79%,–
O=C(NCCCc1ccccc1)C1CCC(CNS(=O)(=O)c2cccc3nsnc23)CC1 (centres undefined),inactive,–,–
COc1cc(OC)c2c(=O)[nH]c(-c3cc(C)c(OCCO)c(C)c3)nc2c1,–,–,inactive
CC(C)(O)c1ccn2c(-c3ccc(F)c(-c4ccc(F)cc4C#N)c3)cnc2c1F,–,-0.839%,–
C=CC(=O)N1CC(N2CCN(C(=O)CNc3cc(C4CC4)c(Cl)cc3O)CC2)C1,–,-13.6%,–
COc1ccc(NC(=O)C2C[C@H](C)CC[C@H]2C(C)C)cc1 (some centres undefined),inactive,–,–
Fc1ccc(-c2nc(C3CCNCC3)sc2-c2ccnc(NC3CC3)n2)cc1,–,0.496%,–
O=C(Nc1ccc(-n2nc(C(F)(F)F)cc2C(F)(F)F)cc1)c1ccncc1F,–,-5.31%,–
CC(=O)NC(C)c1cnc(-c2cnc(Oc3ccc(OC(C)C)cc3)s2)s1 (centres undefined),–,-9.03%,–
C=C1C(=O)OC2CC3(C)C(O)C(=O)C=C(C)C3CC12 (centres undefined),–,4.28%,–
CC(=O)NCc1cccc(OC[C@@H](O)CNCCc2ccc(NS(=O)(=O)c3ccccc3)cc2)c1,–,0.619%,–
Cc1c(C(=O)Nc2ccc(N3CCC(N4CCOCC4)CC3)c(C#N)c2)cnn1-c1ccc(Cl)cc1,inactive,–,–
CC(=O)O[C@@H]1CC[C@@]2(C)C(CC[C@]3(C)C2[C@H](O)C=C2[C@H]4[C@@H](C)[C@H](C)CC[C@]4(C)CC[C@]23C)[C@@]1(C)C(=O)O (some centres undefined),inactive [at 27.7 µM],–,–
CCn1c(-c2nonc2N)nc2c(C#CCO)ncc(OCCCN)c21,–,-25.5%,–
C[C@@H]1O[C@@H](O[C@H]2[C@@H](OC(=O)[C@]34CCC(C)(C)CC3C3=CCC5[C@@]6(C)C[C@H](O)[C@H](O[C@@H]7O[C@H](CO)[C@@H](O)[C@H](O)[C@H]7O[C@@H]7OC[C@@H](O)[C@H](O)[C@H]7O)[C@@](C)(C(=O)O)C6CC[C@@]5(C)[C@]3(C)CC4)OC[C@H](O)[C@@H]2O)[C@H](O)[C@H](O)[C@H]1O[C@@H]1OC[C@@H](O)[C@H](O)[C@H]1O (some centres undefined),inactive [at 9.52 µM],–,–
COc1ccc(S(=O)(=O)n2cnc3cc(C)c(C)cc32)cc1,–,2.95%,–
CC(=O)C1=CCC2C3CC=C4CC(O)CC(O)C4(C)C3C(O)CC12C (centres undefined),–,2.01% [at 27.7 µM],–
CC(C)C[C@@H]1NC(=O)[C@@H](Cc2ccccc2)NC(=O)C(CCCCCC(=O)C2CO2)NC(=O)[C@@H]2CCCCN2C1=O (some centres undefined),–,3.19% [at 27.7 µM],–
C=C1CC[C@@H](O)[C@]2(C)C[C@H]3OC(=O)C(=C)[C@H]3CC12 (some centres undefined),inactive,–,–
CC1CCCC(O)CCC/C=C/c2cc(OS(=O)(=O)O)cc(O)c2C(=O)O1 (centres undefined),–,3.33% [at 27.7 µM],–

# Molecular target: Phospholipid hydroperoxide glutathione peroxidase GPX4 (Homo sapiens) (UniProt P36969)
# Experiment: Primary qHTS Assay for Inhibitors of Recombinant Selenoprotein Glutathione Peroxidase 4 (GPX4) (AID 1845192)
# Conditions: recombinant GPX4, GR-coupled NADPH fluorescence, 15 min; series mostly up to 50 µM; activity change, negative = inhibition: at the top concentration
# How it was run: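 GR-coupled assay: recombinant GPX4 preincubated 30 min with compound at room temperature; final 200 nM GPX4, 1 mM GSH, 0.5 mM cumene hydroperoxide, 0.5 mM NADPH, 100 nM GR, 0.01% BSA, pH 7.5 Tris. NADPH fluorescence (340/450 nm) read at 0 and 15 min.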
# Sequence of Phospholipid hydroperoxide glutathione peroxidase GPX4 (Homo sapiens) (P36969 whole entry, looked up): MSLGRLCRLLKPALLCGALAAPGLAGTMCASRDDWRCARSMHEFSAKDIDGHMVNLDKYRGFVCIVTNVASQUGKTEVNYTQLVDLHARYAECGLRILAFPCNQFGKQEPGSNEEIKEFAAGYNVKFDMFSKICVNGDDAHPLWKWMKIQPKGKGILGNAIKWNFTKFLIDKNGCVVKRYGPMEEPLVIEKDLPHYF
Structure (SMILES),"activity change, negative = inhibition",outcome,Potency
COc1cc(/C=C2\CC[C@H]3COC[C@@H](c4cc(F)c(F)c(F)c4)N3C2=O)ccc1-n1cnc(C)c1,-9.08%,–,–
CNC(=O)c1cc(Oc2ccc(NC(=O)c3cccc(C(F)(F)F)c3)cc2)ccn1,–,inactive,–
COc1cccc(OCCCN)c1-c1cc(Nc2cnc(C#N)cn2)n[nH]1,–,–,inactive
COC(=O)C[C@H]1C(C)(C)[C@H](OC(=O)c2ccccc2)C2CC3=C4CC(=O)O[C@@H](c5ccoc5)[C@]4(C)CCC3[C@@]1(C)C2=O (some centres undefined),-2.23% [at 27.8 µM],–,–
OC[C@H]1O[C@@H](OC/C=C/c2ccc(O)cc2)[C@H](O)[C@@H](O)[C@@H]1O,-7.93% [at 27.8 µM],–,–
CC(C)(CO)c1cc2cc(NC(=O)C3(c4ccc5c(c4)OC(F)(F)O5)CC3)c(F)cc2n1CC(O)CO (centres undefined),-0.853%,–,–
C/C=C(\C)C(=O)O[C@H]1C[C@](C)(O)[C@H]2CC=C(C)[C@H]2[C@@H]2OC(=O)[C@H](C)[C@H]21,-8.95% [at 27.8 µM],–,–
Nc1nc(OCc2cc(Br)cs2)c2[nH]cnc2n1,-1.33%,–,–
CC(C)(Cc1ccccc1)NCC(O)c1ccc(O)c(NS(C)(=O)=O)c1 (centres undefined),-6.52%,–,–
C=C1CCCC2(C)CCC(C(C)(C)OC3OC(C)C(O)C(O)C3OC(=O)/C(C)=C\C)CC12 (centres undefined),-29.9% [at 27.8 µM],–,–
C=C1C(=O)OC2/C=C(\COC(C)=O)CC/C=C(\C=O)CC(OC(=O)CC(C)C)C12 (centres undefined),–,inactive [at 27.8 µM],–
NC(=O)c1nc(Nc2ccccc2)sc1NC(=O)C1CCCCC1,3.99%,–,–
CNCc1cc(-c2ccccc2F)n(S(=O)(=O)c2cccnc2)c1,–,–,inactive
O=C(CNC(=O)c1cccc(C(F)(F)F)c1)N[C@@H]1CCN(Cc2ccc(Cl)cc2)C1,11.8%,–,–
CCCNCCc1ccc(NS(=O)(=O)c2ccc(OC(F)(F)F)cc2)cc1,7.13%,–,–
CCOC(=O)CCNc1cc(N2CCc3ccccc3CC2)nc(-c2cccnc2)n1,-13.4%,–,–
NC(=O)CCCSc1nc(N)nc(-c2c(Cl)cc3c4c(cccc24)COC3)n1,7%,–,–
C1=Cc2ccccc2C(=C2CCN(CCCCc3nn[nH]n3)CC2)c2ccccc21,0.417%,–,–
C/C=C(/C)C(=O)O[C@H]1[C@H](OC(=O)/C(C)=C\C)[C@@]23C(CC1(C)C)[C@]1(CCC4[C@@]5(C)CC[C@H](O[C@@H]6O[C@H](C(=O)O)[C@@H](O)[C@H](O[C@@H]7O[C@H](CO)[C@H](O)[C@H](O)[C@H]7O[C@@H]7O[C@@H](C)[C@H](O)[C@@H](O)[C@H]7O[C@@H]7OC[C@@H](O)[C@H](O)[C@H]7O)[C@H]6O[C@@H]6O[C@H](CO)[C@H](O)[C@H](O)[C@H]6O)C(C)(C)C5CC[C@@]4(C)[C@]1(C)C[C@H]2O)O[C@H]3O (some centres undefined),-2.35% [at 9.73 µM],–,–
O=C(NCc1ccccc1-c1ccccc1C(=O)NCCc1ccccn1)OCc1ccccc1,0.247%,–,–

Structure (SMILES),"activity change, negative = inhibition",outcome,Potency
O=C(NCCCc1ccccc1)C1CCC(CNS(=O)(=O)c2cccc3nsnc23)CC1 (centres undefined),–,inactive,–
COc1cc(OC)c2c(=O)[nH]c(-c3cc(C)c(OCCO)c(C)c3)nc2c1,–,–,inactive
CC(C)(O)c1ccn2c(-c3ccc(F)c(-c4ccc(F)cc4C#N)c3)cnc2c1F,-4.21%,–,–
C=CC(=O)N1CC(N2CCN(C(=O)CNc3cc(C4CC4)c(Cl)cc3O)CC2)C1,2.14%,–,–
COc1ccc(NC(=O)C2C[C@H](C)CC[C@H]2C(C)C)cc1 (some centres undefined),3.45%,–,–
Fc1ccc(-c2nc(C3CCNCC3)sc2-c2ccnc(NC3CC3)n2)cc1,-4.82%,–,–
O=C(Nc1ccc(-n2nc(C(F)(F)F)cc2C(F)(F)F)cc1)c1ccncc1F,-5.24%,–,–
CC(=O)NC(C)c1cnc(-c2cnc(Oc3ccc(OC(C)C)cc3)s2)s1 (centres undefined),3.45%,–,–
C=C1C(=O)OC2CC3(C)C(O)C(=O)C=C(C)C3CC12 (centres undefined),1.88%,–,–
CC(=O)NCc1cccc(OC[C@@H](O)CNCCc2ccc(NS(=O)(=O)c3ccccc3)cc2)c1,–,inactive,–
Cc1c(C(=O)Nc2ccc(N3CCC(N4CCOCC4)CC3)c(C#N)c2)cnn1-c1ccc(Cl)cc1,8.98%,–,–
CC(=O)O[C@@H]1CC[C@@]2(C)C(CC[C@]3(C)C2[C@H](O)C=C2[C@H]4[C@@H](C)[C@H](C)CC[C@]4(C)CC[C@]23C)[C@@]1(C)C(=O)O (some centres undefined),-10.1% [at 27.8 µM],–,–
CCn1c(-c2nonc2N)nc2c(C#CCO)ncc(OCCCN)c21,-1.65%,–,–
C[C@@H]1O[C@@H](O[C@H]2[C@@H](OC(=O)[C@]34CCC(C)(C)CC3C3=CCC5[C@@]6(C)C[C@H](O)[C@H](O[C@@H]7O[C@H](CO)[C@@H](O)[C@H](O)[C@H]7O[C@@H]7OC[C@@H](O)[C@H](O)[C@H]7O)[C@@](C)(C(=O)O)C6CC[C@@]5(C)[C@]3(C)CC4)OC[C@H](O)[C@@H]2O)[C@H](O)[C@H](O)[C@H]1O[C@@H]1OC[C@@H](O)[C@H](O)[C@H]1O (some centres undefined),1.61% [at 9.73 µM],–,–
COc1ccc(S(=O)(=O)n2cnc3cc(C)c(C)cc32)cc1,–,inactive,–
CC(=O)C1=CCC2C3CC=C4CC(O)CC(O)C4(C)C3C(O)CC12C (centres undefined),–,inactive [at 27.8 µM],–
CC(C)C[C@@H]1NC(=O)[C@@H](Cc2ccccc2)NC(=O)C(CCCCCC(=O)C2CO2)NC(=O)[C@@H]2CCCCN2C1=O (some centres undefined),-5.14% [at 27.8 µM],–,–
C=C1CC[C@@H](O)[C@]2(C)C[C@H]3OC(=O)C(=C)[C@H]3CC12 (some centres undefined),-3.49%,–,–
CC1CCCC(O)CCC/C=C/c2cc(OS(=O)(=O)O)cc(O)c2C(=O)O1 (centres undefined),-13.4% [at 27.8 µM],–,–
